# Source: PubChem (National Center for Advancing Translational Sciences (NCATS))
# Lassa entry inh: qHTS for Inhibitors of binding or entry into cells for Lassa Virus. Lassa virus pseudotype entry inhibition, cell reporter. Potency, µM (top dose mostly 37.9 µM), for inactives: at the top dose activity change, negative = inhibition, usual class: inhibitors. 300,000 tested, 1.2% active; calls by dose curve; tested in HEK293 cells; note: potency is the fitted concentration of half-maximal effect; nearly all actives have a fitted effect of over 50% in size
# FMDV inh: High Throughput Screening for Foot and Mouth Disease Virus Antivirals. FMDV antiviral cell-based qHTS. Potency, µM (highest dose often 57.9 µM), for inactives: at the top dose activity change, negative = inhibition, hits mostly inhibitors. 410,000 tested, 1.2% active; calls by dose curve; tested in HEK293T cells; note: read-out not given here; potency is the fitted concentration of half-maximal effect; nearly all actives have a fitted effect of over 45% in size
# Vaccinia Venus: qHTS for Stage-Specific Inhibitors of Vaccinia Orthopoxvirus: Venus Reporter Primary qHTS; Potency, µM (top dose mostly 36.5 µM), without a hit: top-dose activity change, negative = inhibition, hits mostly inhibitors; 330,000 tested, 0.46% active; Vaccinia virus Venus reporter expression, fluorescence; AID 720580, 2013; calls by dose curve; tested in A549 cells; note: potency is the fitted concentration of half-maximal effect; nearly all actives have a fitted effect of over 30% in size
# HCMV inh: qHTS Assay for inhibitors of the human cytomegalovirus (HCMV); HFF cells, HCMV-luciferase reporter, 72 h; hits give low values; activity change, negative = inhibition, % at 57.5 µM; 410,000 tested, 4.5% active; AID 1259415, 2018; in the data active = activity change below about -60%; inconclusive = no clear call, values can overlap the other calls; inactive = above about -39%
#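 Screen run at 2 compound doses on HFFs infected with reporter HCMV, MOI 1 PFU/cell. Luciferase activity from cell lysates at 72 h post infection gave inhibition relative to buffer-only and Salinomycin wells.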
# Marburg entry inh: qHTS for inhibitors of binding or entry into cells for Marburg Virus; Marburg virus pseudotyped entry inhibition, cell reporter; Potency, µM (doses to about 37.8 µM), for the others: at the top dose activity change, negative = inhibition, usual class: inhibitors; 300,000 tested, 1.8% active; calls by dose curve; tested in HEK293 cells; note: potency is the fitted concentration of half-maximal effect
# Vaccinia mCherry: qHTS for Stage-Specific Inhibitors of Vaccinia Orthopoxvirus: mCherry Reporter Primary qHTS; Vaccinia virus mCherry reporter infection, fluorescence; Potency, µM (highest dose often 36.5 µM), for the others: top-dose activity change, negative = inhibition, hits mostly inhibitors; 310,000 tested, 0.63% active; AID 720579, 2013; calls by dose curve; tested in A549 cells; note: potency is the fitted concentration of half-maximal effect; nearly all actives have a fitted effect of over 35% in size
# Starred values were filed as active, the others as inactive; i = inactive; ? = inconclusive; . = not tested or not shown; ! = not confirmed by another sample; [ ] = dose if it differs, or a comment. Hits are enriched below; roughly 6.5% of the tested compounds scored in any of these assays. % is set by controls: 0 for no effect and ±100 for the full control effect.
SMILES,Lassa entry inh,FMDV inh,Vaccinia Venus,HCMV inh,Marburg entry inh,Vaccinia mCherry
C=CCC(O)c1nc(C(=O)Nc2ccc(F)cc2)cs1 (stereo not given),.,.,.,-13.8,.,.
COCCn1c(SCc2nc3scc(-c4ccc(Cl)cc4)c3c(=O)[nH]2)nnc1-c1cccc(C)c1,-25.3%,39.8µM*,?,?,?,?
COc1ccc(-c2nn(-c3ccccc3)cc2CNCCN2CCOC2=O)c(F)c1,-15.7%,1.3%,-7.0%,-16.7,?,-29.0%
CCOCCCNC(=O)c1cc(=O)n(Cc2cccc(C)c2)c2ccccc12,.,-28.8%,-24.5%,-61.6*,?,-15.2%
CC(=O)N1c2ccc(Cl)cc2C2OCCC2C1c1ccco1 (stereo not given),5.4%,-25.6%,-14.9%,-66.1*,-27.0%,-3.4%
Cc1ccc(S(=O)(=O)N(C)C)cc1NC(=O)CN1C(=O)NC2(CCCCCC2)C1=O,5.9%,-12.4%,-5.1%,2.3,-7.9%,-6.5%
COc1ccccc1Cn1c(-c2ccccc2OC)nc2ccccc21,19.2%,?,-16.3%,-67.6*,2.5%,-24.4%
COc1ccc(/C=C/c2onc(C)c2S(=O)(=O)N2CCC(C(=O)N3CCCCCC3)CC2)cc1,?,-20.5%,?,-69.0*,?,?
Cc1cc(/C=N/O)c(C)n1-c1ccccc1,-2.2%[46.1 µM],23.9%,-18.0%,-33.2,?,-14.7%
COc1cccc(C(=O)NCC(c2ccc(N(C)C)cc2)N2CCc3ccccc32)c1 (stereo not given),-8.5%[46.1 µM],-16.3%,-0.2%,-67.9*,.,-5.5%
COc1ccc(-c2sc3ccc(N4CCOCC4)cc3c2C#CCO)cc1,.,15.8µM*,?,-86.6*,.,-16.1%
COC(=O)C1=CN(c2ccc(F)cc2)C(N)=C(C#N)C1c1ccc(-c2ccccc2)cc1 (stereo not given),.,-0.4%,-29.0%,-12.6,.,?
CCOc1ccc(-c2c[n+]3c(n2-c2ccccc2)CCCCC3)cc1,?,?,.,-97.9*,?,.
NS(=O)(=O)c1ccc(CCNc2ccn3nc(-c4ccc(OCCN5CCOCC5)cc4)cc3n2)cc1,.,-21.8%,-2.9%,-100.0*,.,-13.1%
Cc1nn(-c2ccccc2)c(N2CCCC2)c1/C=N/NC(=S)Nc1ccccc1F,?,12.8%,-9.5%,-61.3*,?,i
CCOC(=O)c1cnc2ccc(C)cc2c1NCCc1ccc(OC)c(OC)c1,-25.2%[46.1 µM],-33.2%,-17.8%,20.9,?,-25.5%
C[C@H]1CCC[C@@H](O)CCC/C=C/c2cc(O)cc(O)c2C(=O)O1,-49.9%[14.3 µM],3.55µM*,?,-105.3*,?,?
COc1cc(-c2n[nH]c3ccnc(-c4cccc(C(F)(F)F)c4)c23)cc(OC)c1OC,.,.,.,-14.2,.,.
Cc1nc2ccc3nc(NC(=O)c4ccc5c(c4)OCCO5)sc3c2s1,?,18.0%,-3.9%,-105.6*,14.5%,-4.3%
C/C(=N\Nc1nc2ccccc2[nH]1)c1ccccn1,.,.,.,-98.2*,.,.
O=C(Nc1ccccc1)c1ccc(Br)o1,?,63.0%,-3.1%,-62.5*,?,i
CCOC(=O)c1cc(NC(=O)c2cnccn2)cc(C(=O)OCC)c1,24.2%[14.3 µM],9.0%,-8.0%,-92.5*,?,-6.6%
CCn1cc(C(=O)N[C@@H](CCSC)C(=O)NCCCN2CCOCC2)c(=O)c2cc3c(cc21)OCO3,.,2.3%,.,-14.6,.,.
Cc1cccc(C)c1OC(=O)Cc1ccccc1[N+](=O)[O-],-3.0%[46.1 µM],-18.1%,-6.4%,-63.7*,-0.9%[46.1 µM],i
Cc1cc(C(C)(C)C)cc(C)c1Cn1c2[n+](c3ccc(C(F)(F)F)cc31)CCCCC2,12.6µM*,28.2µM*,-6.0%,-94.6*,?,i
SMILES,Lassa entry inh,FMDV inh,Vaccinia Venus,HCMV inh,Marburg entry inh,Vaccinia mCherry
CN(C)CCC(=O)N1C/C(=C/c2ccccc2)C(=O)/C(=C\c2ccccc2)C1,?,8.91µM*,11.2µM*,-97.9*,?,8.91µM*
C=C[C@]1(C)C=C2C(=O)[C@@]3(O)OC(=O)[C@@]4(CCCC(C)(C)[C@H]34)[C@@]2(O)CC1,.,2.82µM*,10µM*,-101.3*,.,8.91µM*
Cc1ccccc1Nc1nc(N)c(C(=O)c2ccccc2Cl)s1,11.1%[46.1 µM],-13.1%,?,-68.9*,.,?
O=C(Cc1ccc(F)cc1)NCCc1csc2nc(-c3ccc(Cl)cc3)nn12,-18.6%[46.1 µM],22.3%,-19.2%,-22.2,.,-11.3%
O=C(C1CCCN(c2ncnc3c2nc2n3CCCCC2)C1)N1CCN(c2ccccc2)CC1 (stereo not given),.,?,.,-62.0*,.,.
CCN1C(=O)CC(CC(=O)N2CCCCC2c2nccs2)(c2ccccc2C)C1=O (stereo not given),.,-11.3%,2.5%,.,.,-9.1%
O=c1[nH][nH]c(C(F)(F)F)c1C=Nc1ccccc1,3.6%,-0.2%,.,-6.9,-10.5%,.
Clc1ccc2c(NNc3ccccc3Cl)ccnc2c1,3.4%,-2.9%,.,9.2,-20.6%,.
COc1ccc(CC(=O)Nc2nc(-c3ccncc3)cs2)cc1,?,-6.8%,-9.4%,-82.2*,?,-17.6%
CC(=O)O[C@H]1C[C@@H]2OC3C=C(C)CCC3(C)[C@@]1(C)[C@@]21CO1 (stereo not given in full),.,.,.,-98.2*,0.447µM*,.
CC1CC2C3CCC4=CC(=O)C=C[C@]4(C)[C@@]3(Cl)C(O)C[C@]2(C)C1(OC(=O)c1ccco1)C(=O)CCl (stereo not given in full),.,3.8%,-0.5%,.,.,i
Cc1cc2c(nc1C)CCCN2CC(O)CN1CCN(C)CC1 (stereo not given),.,.,.,.,17.7%[14.2 µM],.
COCOCCn1cc(CN2CCS(=O)(=O)N(Cc3ccc(-c4ccc(F)nc4)cc3)C(CC(C)C)C2=O)nn1 (stereo not given),.,?,-26.9%,-4.6,.,-8.2%
Cc1cc(C)cc(-n2c(C)cc(C(=O)C(=O)Nc3ccccc3F)c2C)c1,21.2%[46.1 µM],16.4%,-2.6%,19.4,9.6%[46.1 µM],-4.2%
OCCNc1c2c(nc3ccccc13)CCCC2,1.7%,-22.1%,5.4%,13.1,-20.3%[46.1 µM],-11.8%
O=C(Nc1cccc2c1CCCC2)c1ccc(Cl)c([N+](=O)[O-])c1,0.4%,25.1µM*,4.3%,-26.0,-6.5%,2.8%
COc1ccc(-c2nc(Cc3ccc(Cl)cc3)no2)cc1OC,3.98µM*,-6.1%,-19.9%,-73.5*,-22.0%,.
COC(=O)N(Cc1ccccc1NC(=O)OC(C)(C)C)C(C(=O)NC1CCCC1)C(=O)c1c(C)cc(C)cc1C (stereo not given),.,.,.,-36.6,.,.
CCCNC(=O)c1ccc2nc(-c3ccccc3)c(-c3ccccc3)nc2c1,?,-19.8%,-2.3%,30.3,-25.5%,-4.5%
O=C(COc1coc(CN2CCN(c3ccccc3)CC2)cc1=O)Nc1ccccc1,-15.9%,-20.5%,-3.1%,10.0,1.3%,-8.7%
CCn1nc(C)cc1C(=O)NCC1Cc2cccc(-c3cccnc3)c2O1 (stereo not given),.,-25.2%,-14.2%,.,.,-16.6%
